# Measured values: article PMC7862700, “An all-to-all approach to the identification of sequence-specific readers for epigenetic DNA modifications on cytosine”
# Legend:
# Assay in all cases: DAPPL (digital affinity profiling via proximity ligation, sequencing); 10 mM Tris-HCl pH 7.5, 50 mM NaCl, 1 mM DTT, 4% glycerol, room temperature, 30 min; GST-TFs on glutathione beads, 16-mer random dsDNA library, 0.1% formaldehyde crosslink after washing; high values mean tight binding
# FLI1 = biological target: T1, FLI1 (Homo sapiens, UniProt Q01543 1-452); conditions: protein: recombinant; tags: N-terminal GST; dsDNA, one strand shown
# T1 sequence: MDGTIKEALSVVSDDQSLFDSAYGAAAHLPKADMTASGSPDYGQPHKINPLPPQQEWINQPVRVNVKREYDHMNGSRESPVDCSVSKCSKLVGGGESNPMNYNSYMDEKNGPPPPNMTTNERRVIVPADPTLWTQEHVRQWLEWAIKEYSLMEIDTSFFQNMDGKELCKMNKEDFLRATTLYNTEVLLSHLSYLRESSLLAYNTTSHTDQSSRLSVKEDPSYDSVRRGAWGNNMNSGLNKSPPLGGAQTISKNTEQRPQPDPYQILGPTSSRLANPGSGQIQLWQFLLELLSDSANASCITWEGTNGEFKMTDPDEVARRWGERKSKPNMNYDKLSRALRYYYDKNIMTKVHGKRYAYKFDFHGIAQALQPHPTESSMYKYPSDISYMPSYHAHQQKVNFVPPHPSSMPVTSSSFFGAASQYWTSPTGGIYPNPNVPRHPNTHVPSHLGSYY
# Method in brief: (§1)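 A tag-only sample was pooled with DNA-barcoded human transcription factors that had been expressed in yeast as GST fusions and captured on glutathione beads. The pools were incubated for 30 min at room temperature with 200 nmole of a random double-stranded 16-mer DNA library in Tris/NaCl/DTT/glycerol buffer, then washed, crosslinked with 0.1% formaldehyde, proximity-ligated (BsaI/T4 ligase, 1 h, 37 °C), PCR-amplified and sequenced on an Illumina NextSeq500. Binding signal is each hexamer's read frequency for a factor divided by its frequency for the tag-only sample.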
# ELK1 = biological target: T2, ELK1 (Homo sapiens, UniProt P19419 1-428); conditions: protein: recombinant; tags: N-terminal GST; dsDNA, one strand shown
# T2 sequence: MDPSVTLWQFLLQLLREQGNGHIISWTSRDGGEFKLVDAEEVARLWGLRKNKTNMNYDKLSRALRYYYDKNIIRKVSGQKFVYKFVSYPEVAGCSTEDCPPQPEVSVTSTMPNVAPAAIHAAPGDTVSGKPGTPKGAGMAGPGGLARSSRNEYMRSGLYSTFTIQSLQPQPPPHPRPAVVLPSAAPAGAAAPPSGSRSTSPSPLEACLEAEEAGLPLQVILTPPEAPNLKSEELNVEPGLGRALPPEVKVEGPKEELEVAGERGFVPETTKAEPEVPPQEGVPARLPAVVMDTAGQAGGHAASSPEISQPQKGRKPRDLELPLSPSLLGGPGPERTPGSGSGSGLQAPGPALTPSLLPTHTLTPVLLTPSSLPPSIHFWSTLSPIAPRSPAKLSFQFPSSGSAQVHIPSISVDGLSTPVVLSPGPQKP
# Method in brief: as §1
# GABPA = biological target: T3, GABPA (Homo sapiens, UniProt Q06546 1-454); conditions: protein: recombinant; tags: N-terminal GST; dsDNA, one strand shown
# T3 sequence: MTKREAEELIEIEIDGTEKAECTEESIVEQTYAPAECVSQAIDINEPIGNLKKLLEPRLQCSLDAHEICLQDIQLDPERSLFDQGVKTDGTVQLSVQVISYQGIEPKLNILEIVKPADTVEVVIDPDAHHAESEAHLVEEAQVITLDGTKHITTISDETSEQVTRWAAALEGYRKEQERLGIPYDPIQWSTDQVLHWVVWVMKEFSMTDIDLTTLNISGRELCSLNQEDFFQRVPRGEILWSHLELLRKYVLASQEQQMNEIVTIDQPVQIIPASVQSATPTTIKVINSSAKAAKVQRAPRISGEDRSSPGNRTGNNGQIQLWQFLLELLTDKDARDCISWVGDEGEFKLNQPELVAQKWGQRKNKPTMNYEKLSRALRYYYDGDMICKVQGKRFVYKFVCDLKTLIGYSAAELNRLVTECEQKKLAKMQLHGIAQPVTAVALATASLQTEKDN
# Method in brief: as §1
# ERG = biological target: T4, ERG (Homo sapiens, UniProt P11308 1-479); conditions: protein: recombinant; tags: N-terminal GST; dsDNA, one strand shown
# T4 sequence: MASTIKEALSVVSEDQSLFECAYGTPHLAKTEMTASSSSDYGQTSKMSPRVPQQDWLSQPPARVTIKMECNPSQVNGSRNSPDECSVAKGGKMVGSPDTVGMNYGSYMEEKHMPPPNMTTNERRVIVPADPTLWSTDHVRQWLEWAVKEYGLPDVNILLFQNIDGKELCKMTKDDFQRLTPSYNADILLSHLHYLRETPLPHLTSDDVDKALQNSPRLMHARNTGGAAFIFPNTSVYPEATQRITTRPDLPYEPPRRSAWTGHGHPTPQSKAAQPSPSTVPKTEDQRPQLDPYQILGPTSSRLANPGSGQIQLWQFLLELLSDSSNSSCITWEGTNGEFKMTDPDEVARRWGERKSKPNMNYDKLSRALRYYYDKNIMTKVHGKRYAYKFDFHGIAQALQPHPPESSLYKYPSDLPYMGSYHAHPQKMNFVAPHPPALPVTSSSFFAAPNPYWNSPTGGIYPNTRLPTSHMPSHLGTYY
# Method in brief: as §1
# ELF1 = ELF1 (Homo sapiens, UniProt P32519 1-619); conditions: protein: recombinant; tags: N-terminal GST; dsDNA, one strand shown
# Method in brief: as §1
# EHF = biological target: T5, EHF (Homo sapiens, UniProt Q9NZC4 1-300); conditions: protein: recombinant; tags: N-terminal GST; dsDNA, one strand shown
# T5 sequence: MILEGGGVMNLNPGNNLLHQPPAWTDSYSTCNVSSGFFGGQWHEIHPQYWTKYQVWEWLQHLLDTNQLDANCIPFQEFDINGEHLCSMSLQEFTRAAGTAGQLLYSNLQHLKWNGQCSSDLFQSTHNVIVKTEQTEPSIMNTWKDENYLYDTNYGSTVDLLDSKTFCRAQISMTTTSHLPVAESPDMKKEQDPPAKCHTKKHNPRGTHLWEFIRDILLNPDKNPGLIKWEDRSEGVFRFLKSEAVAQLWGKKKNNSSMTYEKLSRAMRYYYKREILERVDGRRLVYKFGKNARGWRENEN
# Method in brief: as §1
# SPI1 = SPI1 (Homo sapiens, UniProt P17947 1-270); conditions: protein: recombinant; tags: N-terminal GST; dsDNA, one strand shown
# Method in brief: as §1
# SPIB = SPIB (Homo sapiens, UniProt Q01892 1-262); conditions: protein: recombinant; tags: N-terminal GST; dsDNA, one strand shown
# Method in brief: as §1
# ELK3 = biological target: T6, ELK3 (Homo sapiens, UniProt P41970 1-407); conditions: protein: recombinant; tags: N-terminal GST; dsDNA, one strand shown
# T6 sequence: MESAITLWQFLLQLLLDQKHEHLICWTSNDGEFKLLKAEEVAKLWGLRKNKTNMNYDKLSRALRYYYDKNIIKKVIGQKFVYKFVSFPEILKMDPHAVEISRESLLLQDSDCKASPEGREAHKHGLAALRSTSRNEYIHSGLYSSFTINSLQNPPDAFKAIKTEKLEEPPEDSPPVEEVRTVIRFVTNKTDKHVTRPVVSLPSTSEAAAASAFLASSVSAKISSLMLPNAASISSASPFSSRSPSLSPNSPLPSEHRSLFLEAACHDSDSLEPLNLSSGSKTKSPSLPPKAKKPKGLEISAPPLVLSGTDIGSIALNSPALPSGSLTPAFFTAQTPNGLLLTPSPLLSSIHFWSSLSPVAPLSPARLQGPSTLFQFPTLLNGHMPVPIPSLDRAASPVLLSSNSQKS
# Method in brief: as §1
# FEV = biological target: T7, FEV (Homo sapiens, UniProt Q99581 1-238); conditions: protein: recombinant; tags: N-terminal GST; dsDNA, one strand shown
# T7 sequence: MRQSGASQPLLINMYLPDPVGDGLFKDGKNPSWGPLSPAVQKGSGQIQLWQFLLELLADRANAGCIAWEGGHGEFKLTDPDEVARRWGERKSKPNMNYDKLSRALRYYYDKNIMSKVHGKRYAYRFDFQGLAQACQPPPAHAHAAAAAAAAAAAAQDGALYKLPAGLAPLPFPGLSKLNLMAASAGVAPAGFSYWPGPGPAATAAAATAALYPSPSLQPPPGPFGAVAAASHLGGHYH
# Method in brief: as §1
# ETV5 = ETV5 (Homo sapiens, UniProt P41161 1-510); conditions: protein: recombinant; tags: N-terminal GST; dsDNA, one strand shown
# Method in brief: as §1
# HSF1 = HSF1 (Homo sapiens, UniProt Q00613 1-529); conditions: protein: recombinant; tags: N-terminal GST; chain copies: 3; dsDNA, one strand shown
# Method in brief: as §1
# SPIC = biological target: T8, SPIC (Homo sapiens, UniProt Q8N5J4 1-248); conditions: protein: recombinant; tags: N-terminal GST; dsDNA, one strand shown
# T8 sequence: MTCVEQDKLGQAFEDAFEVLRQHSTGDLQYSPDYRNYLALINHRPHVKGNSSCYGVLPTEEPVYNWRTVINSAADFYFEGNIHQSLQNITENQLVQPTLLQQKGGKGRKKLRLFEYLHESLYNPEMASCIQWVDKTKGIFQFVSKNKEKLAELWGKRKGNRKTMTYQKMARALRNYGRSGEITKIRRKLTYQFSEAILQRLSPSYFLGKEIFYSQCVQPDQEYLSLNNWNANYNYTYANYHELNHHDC
# Method in brief: as §1
# ELF4 = ELF4 (Homo sapiens, UniProt Q99607 1-663); conditions: protein: recombinant; tags: N-terminal GST; dsDNA, one strand shown
# Method in brief: as §1
# ELK4 = biological target: T9, ELK4 (Homo sapiens, UniProt P28324-2 1-405); conditions: protein: recombinant; tags: N-terminal GST; dsDNA, one strand shown
# T9 sequence: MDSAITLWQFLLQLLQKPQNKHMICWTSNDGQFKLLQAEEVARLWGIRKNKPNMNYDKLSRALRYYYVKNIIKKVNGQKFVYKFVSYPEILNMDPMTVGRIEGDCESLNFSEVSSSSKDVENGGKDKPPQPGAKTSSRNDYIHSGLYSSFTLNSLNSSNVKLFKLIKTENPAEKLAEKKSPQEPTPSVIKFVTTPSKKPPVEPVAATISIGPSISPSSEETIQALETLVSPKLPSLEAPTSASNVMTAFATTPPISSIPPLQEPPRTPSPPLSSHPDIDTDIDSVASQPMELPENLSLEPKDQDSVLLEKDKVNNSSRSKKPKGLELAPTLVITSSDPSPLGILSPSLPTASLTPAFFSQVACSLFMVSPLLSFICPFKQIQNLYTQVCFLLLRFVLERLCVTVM
# Method in brief: as §1
# ETV2 = biological target: T10, ETV2 (Homo sapiens, UniProt O00321 1-342); conditions: protein: recombinant; tags: N-terminal GST; dsDNA, one strand shown
# T10 sequence: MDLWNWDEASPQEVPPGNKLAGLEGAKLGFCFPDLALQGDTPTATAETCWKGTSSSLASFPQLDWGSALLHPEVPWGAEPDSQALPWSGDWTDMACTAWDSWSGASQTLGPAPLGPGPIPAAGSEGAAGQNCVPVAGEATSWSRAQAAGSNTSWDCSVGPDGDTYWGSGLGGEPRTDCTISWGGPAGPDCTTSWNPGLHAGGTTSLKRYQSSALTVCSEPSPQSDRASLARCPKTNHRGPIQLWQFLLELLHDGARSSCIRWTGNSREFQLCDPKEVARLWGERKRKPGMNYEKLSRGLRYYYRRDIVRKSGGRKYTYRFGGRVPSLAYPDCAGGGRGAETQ
# Method in brief: as §1
# ELF3 = biological target: T11, ELF3 (Homo sapiens, UniProt P78545 1-371); conditions: protein: recombinant; tags: N-terminal GST; dsDNA, one strand shown
# T11 sequence: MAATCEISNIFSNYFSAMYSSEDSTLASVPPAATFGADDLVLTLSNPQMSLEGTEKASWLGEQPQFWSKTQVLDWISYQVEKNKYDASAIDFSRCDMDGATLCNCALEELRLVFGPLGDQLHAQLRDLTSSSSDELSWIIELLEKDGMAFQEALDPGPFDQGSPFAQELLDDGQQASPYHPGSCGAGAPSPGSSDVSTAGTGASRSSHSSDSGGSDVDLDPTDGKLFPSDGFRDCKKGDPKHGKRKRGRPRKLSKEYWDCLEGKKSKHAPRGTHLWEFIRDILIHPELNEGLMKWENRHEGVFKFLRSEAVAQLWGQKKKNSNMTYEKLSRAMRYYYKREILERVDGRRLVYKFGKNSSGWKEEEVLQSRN
# Method in brief: as §1
# CRX = CRX (Homo sapiens, UniProt O43186 1-299); conditions: protein: recombinant; tags: N-terminal GST; dsDNA, one strand shown
# Method in brief: as §1
# ETV1 = ETV1 (Homo sapiens, UniProt P50549 1-477); conditions: protein: recombinant; tags: N-terminal GST; dsDNA, one strand shown
# Method in brief: as §1
# Chain of HSF1 (Q00613 whole entry): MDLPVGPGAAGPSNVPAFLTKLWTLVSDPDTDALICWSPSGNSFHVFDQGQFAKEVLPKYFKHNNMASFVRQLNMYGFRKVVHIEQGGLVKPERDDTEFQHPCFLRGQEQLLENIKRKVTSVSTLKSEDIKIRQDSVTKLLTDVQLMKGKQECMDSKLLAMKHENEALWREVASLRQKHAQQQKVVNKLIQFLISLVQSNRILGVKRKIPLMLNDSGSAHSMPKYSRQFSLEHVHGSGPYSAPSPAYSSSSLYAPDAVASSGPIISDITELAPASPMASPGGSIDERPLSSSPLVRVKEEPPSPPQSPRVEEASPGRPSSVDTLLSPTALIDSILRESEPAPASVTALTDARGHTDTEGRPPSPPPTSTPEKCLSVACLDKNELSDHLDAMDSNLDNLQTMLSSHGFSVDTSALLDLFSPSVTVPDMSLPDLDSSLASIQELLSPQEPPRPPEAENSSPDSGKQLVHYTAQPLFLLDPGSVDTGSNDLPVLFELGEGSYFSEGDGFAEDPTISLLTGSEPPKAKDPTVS
# Chain of ETV5 (P41161 whole entry): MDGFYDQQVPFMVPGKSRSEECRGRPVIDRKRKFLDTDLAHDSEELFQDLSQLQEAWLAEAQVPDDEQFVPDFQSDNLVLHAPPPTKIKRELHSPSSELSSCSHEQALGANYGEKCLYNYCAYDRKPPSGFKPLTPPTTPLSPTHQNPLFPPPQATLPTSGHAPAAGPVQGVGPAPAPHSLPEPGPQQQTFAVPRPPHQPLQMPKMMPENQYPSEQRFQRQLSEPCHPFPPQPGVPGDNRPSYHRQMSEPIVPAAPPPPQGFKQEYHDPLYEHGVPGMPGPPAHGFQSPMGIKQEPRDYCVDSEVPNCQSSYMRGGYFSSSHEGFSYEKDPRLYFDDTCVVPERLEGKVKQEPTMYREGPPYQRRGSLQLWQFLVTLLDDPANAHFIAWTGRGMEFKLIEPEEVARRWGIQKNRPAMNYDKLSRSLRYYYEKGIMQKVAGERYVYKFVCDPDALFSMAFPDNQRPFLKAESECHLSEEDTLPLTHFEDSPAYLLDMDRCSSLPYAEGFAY
# Chain of ETV1 (P50549 whole entry): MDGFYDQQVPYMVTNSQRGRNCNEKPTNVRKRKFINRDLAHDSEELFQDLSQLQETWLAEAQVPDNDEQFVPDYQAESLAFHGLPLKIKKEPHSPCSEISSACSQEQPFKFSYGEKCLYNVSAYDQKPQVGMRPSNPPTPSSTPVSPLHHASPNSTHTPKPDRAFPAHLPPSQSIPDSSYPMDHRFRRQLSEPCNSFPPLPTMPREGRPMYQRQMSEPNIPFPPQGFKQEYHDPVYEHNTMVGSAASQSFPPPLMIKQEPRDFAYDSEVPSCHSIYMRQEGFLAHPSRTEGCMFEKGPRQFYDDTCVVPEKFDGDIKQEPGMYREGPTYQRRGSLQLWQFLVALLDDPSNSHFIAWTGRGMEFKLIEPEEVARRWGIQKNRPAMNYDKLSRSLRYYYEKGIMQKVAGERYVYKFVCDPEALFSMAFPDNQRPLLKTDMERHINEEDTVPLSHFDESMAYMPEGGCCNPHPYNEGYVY
# Chain of ELF1 (P32519 whole entry): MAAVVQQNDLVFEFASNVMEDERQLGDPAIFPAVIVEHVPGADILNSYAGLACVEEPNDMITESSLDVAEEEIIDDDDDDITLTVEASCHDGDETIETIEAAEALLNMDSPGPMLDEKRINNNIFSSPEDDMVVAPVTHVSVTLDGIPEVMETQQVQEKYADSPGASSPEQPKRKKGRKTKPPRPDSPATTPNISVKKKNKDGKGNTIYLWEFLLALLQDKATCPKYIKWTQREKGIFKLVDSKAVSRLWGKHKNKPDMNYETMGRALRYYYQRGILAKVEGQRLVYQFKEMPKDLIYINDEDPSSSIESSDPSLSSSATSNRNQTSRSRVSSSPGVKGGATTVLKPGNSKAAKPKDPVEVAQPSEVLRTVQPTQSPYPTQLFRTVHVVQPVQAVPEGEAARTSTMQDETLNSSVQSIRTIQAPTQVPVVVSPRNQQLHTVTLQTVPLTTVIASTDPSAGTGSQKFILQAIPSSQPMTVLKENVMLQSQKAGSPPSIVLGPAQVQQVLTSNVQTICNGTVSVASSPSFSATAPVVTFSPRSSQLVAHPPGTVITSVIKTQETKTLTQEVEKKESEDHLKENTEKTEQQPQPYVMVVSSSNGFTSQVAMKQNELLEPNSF
# Chain of CRX (O43186 whole entry): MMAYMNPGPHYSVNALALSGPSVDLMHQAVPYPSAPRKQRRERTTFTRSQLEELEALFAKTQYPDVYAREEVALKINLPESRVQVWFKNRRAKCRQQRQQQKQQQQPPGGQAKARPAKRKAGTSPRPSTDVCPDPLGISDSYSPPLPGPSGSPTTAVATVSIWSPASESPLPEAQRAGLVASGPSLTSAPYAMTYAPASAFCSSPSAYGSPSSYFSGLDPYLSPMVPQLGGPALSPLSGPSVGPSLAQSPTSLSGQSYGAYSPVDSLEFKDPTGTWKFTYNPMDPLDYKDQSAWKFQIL
# Chain of SPIB (Q01892 whole entry): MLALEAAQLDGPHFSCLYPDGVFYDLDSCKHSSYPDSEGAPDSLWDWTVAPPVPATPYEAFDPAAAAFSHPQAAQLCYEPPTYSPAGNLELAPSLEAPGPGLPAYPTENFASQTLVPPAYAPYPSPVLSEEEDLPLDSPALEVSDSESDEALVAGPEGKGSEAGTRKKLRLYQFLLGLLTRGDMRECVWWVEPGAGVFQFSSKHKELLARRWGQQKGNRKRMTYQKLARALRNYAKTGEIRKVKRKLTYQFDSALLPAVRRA
# Chain of ELF4 (Q99607 whole entry): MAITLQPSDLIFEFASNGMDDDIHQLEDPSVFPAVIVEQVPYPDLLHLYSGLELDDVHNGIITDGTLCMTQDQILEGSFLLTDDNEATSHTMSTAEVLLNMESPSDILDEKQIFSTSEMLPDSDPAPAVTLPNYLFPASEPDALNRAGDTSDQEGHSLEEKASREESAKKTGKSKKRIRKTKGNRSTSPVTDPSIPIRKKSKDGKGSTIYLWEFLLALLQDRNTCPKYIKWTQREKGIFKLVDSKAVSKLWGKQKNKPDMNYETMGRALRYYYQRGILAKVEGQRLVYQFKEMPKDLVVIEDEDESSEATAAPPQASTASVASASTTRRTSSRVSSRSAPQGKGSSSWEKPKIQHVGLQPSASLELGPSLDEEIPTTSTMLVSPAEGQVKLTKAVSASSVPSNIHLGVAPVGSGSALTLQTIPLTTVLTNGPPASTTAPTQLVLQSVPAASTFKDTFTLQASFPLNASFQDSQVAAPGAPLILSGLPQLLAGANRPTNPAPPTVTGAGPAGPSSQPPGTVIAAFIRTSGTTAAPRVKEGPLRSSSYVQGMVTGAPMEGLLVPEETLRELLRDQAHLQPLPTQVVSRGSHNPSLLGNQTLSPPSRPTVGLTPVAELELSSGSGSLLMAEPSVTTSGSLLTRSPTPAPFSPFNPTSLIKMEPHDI
sequence,measurement,setting,value
TGTTTC,binding signal,FLI1,"1.91 fold enrichment (6-mer frequency, TF over GST control)"
same,binding signal,ELK1,"1.85 fold enrichment (6-mer frequency, TF over GST control)"
same,binding signal,GABPA,"1.59 fold enrichment (6-mer frequency, TF over GST control)"
same,binding signal,ERG,"1.97 fold enrichment (6-mer frequency, TF over GST control)"
same,binding signal,ELF1,"1.8 fold enrichment (6-mer frequency, TF over GST control)"
same,binding signal,EHF,"1.79 fold enrichment (6-mer frequency, TF over GST control)"
same,binding signal,SPI1,"1.69 fold enrichment (6-mer frequency, TF over GST control)"
same,binding signal,SPIB,"1.74 fold enrichment (6-mer frequency, TF over GST control)"
same,binding signal,ELK3,"1.61 fold enrichment (6-mer frequency, TF over GST control)"
same,binding signal,FEV,"1.97 fold enrichment (6-mer frequency, TF over GST control)"
same,binding signal,ETV5,"1.83 fold enrichment (6-mer frequency, TF over GST control)"
same,binding signal,HSF1,"1.43 fold enrichment (6-mer frequency, TF over GST control)"
same,binding signal,SPIC,"1.49 fold enrichment (6-mer frequency, TF over GST control)"
same,binding signal,ELF4,"1.73 fold enrichment (6-mer frequency, TF over GST control)"
same,binding signal,ELK4,"1.55 fold enrichment (6-mer frequency, TF over GST control)"
same,binding signal,ETV2,"1.69 fold enrichment (6-mer frequency, TF over GST control)"
same,binding signal,ELF3,"1.68 fold enrichment (6-mer frequency, TF over GST control)"
same,binding signal,CRX,"1.17 fold enrichment (6-mer frequency, TF over GST control)"
same,binding signal,ETV1,"1.84 fold enrichment (6-mer frequency, TF over GST control)"
